Screening data from PubChem.
HT1080NT lethal = kills 2HG-producing HT-1080-NT fibrosarcoma cells. AID 686970. HT-1080-NT fibrosarcoma viability, CellTiter-Glo ATP luminescence, 48 h. 1.6% of 360,000 active. Potency, µM (highest dose often 46.1 µM), most hits filed as cytotoxic;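 further: NT is the 2HG producing partner of a matched IDH1 knockdown line; nearly all actives have a fitted effect of over 55% in size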
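750 cells/well, RPMI + 5% FBS; 2 h settle, compound pin-transfer, 48 h at 37 degrees C. CellTiter-Glo 10 min RT, luminescence. Normalized to DMSO and media-only wells.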
HepG2 tox = counter-screen for TGF-b inhibitors: cytotoxicity in HepG2 cells. 0.76% of 410,000 active. HepG2 CAGA-GFP viability, ATP luminescence, 18 h. Potency, µM (titrated, usually from 46.1 µM), most hits filed as cytotoxic
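CellTiter-Glo luminescence gave cytotoxicity after 18 hours at 37 degrees C. The cells were HepG2 CAGA-GFP in 1% FBS DMEM, stimulated with 500 pg/mL TGF-beta after compound addition. %Activity was normalised to no-cell wells (complete cell-killing) and DMSO (no toxicity), and curves were fitted and classified.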
TDP1 cell noCPT = qHTS for Inhibitors of human tyrosyl-DNA phosphodiesterase 1 (TDP1): qHTS in cells in absence of CPT; DT40 Tdp1-/- hTDP1 cells, no CPT, ATP luminescence, 48 h; Potency, µM (doses to about 46.2 µM), most hits filed as inhibitors; 15% of 420,000 active; AID 686978, 2013; further: nearly all actives have a fitted effect of over 55% in size
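No-CPT arm: Tdp1-/-;hTDP1 DT40 cells (400/well) plus compounds, incubated ≥48 hr at 37 °C. Readout CellTiter-Glo luminescence.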
TGFb inhibitor = blocks TGF-b signaling; HepG2 CAGA-GFP TGF-b/SMAD3 reporter, GFP fluorescence, 18 h; TGF-beta stimulated, 500 pg/mL final; Potency, µM (highest dose often 46.1 µM), most hits filed as inhibitors; 1.2% of 410,000 active; AID 588855; further: nearly all actives have a fitted effect of over 65% in size
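First, reporter cells (HEPG2 CAGA-GFP) rested 2 h at 37 degrees C. Next, compounds were pinned in and TGF-beta added to 500 pg/mL final. After 18 h, GFP was imaged per cell and summed per well.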
HT1080 IDH1KD tx = kills HT-1080 cells with IDH1 knockdown | AID 686971 | 2% of 360,000 active | Potency, µM (series often up to 46.1 µM), actives largely listed as cytotoxic | HT-1080 IDH1 knockdown viability, ATP luminescence, 48 h
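In this qHTS, HT-1080 cells depleted of IDH1 are exposed for 48 h at 37 °C to compound titrations. Toxicity is scored from CellTiter-Glo luminescence, with DMSO as full viability and medium alone as none.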
TDP1 cell CPT = growth inhibition of DT40 Tdp1-/-;hTDP1 cells with camptothecin (screen for TDP1 inhibitors) | chicken DT40 Tdp1-/-;hTDP1 cells + 20 nM CPT, ATP luminescence, 48 h | Potency, µM (top dose mostly 46.2 µM), hits mostly inhibitors | 12% of 420,000 active; further: nearly all actives have a fitted effect of over 55% in size
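Chicken DT40 Tdp1-/- cells complemented with human TDP1, 400 cells/well, exposed to compounds plus 20 nM camptothecin for at least 48 h at 37 C; viability read as ATP content by CellTiter-Glo luminescence.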
A number is an active result; – = inactive; ? = inconclusive; · = no result given; [ ] = another dose, or the depositor's remark. Compounds with a hit are over-represented: about 17% of the library has one in this group of screens. The call rests on the fitted dose curve; in most records, active means well fitted curve in the direction sought with a large enough effect; inconclusive means small, poorly fitted or top-dose-only effect, or another doubt; inactive means no such curve, though single readings can be large; an effect the other way counts as inactive or inconclusive.

SMILES	HT1080NT lethal	HepG2 tox	TDP1 cell noCPT	TGFb inhibitor	HT1080 IDH1KD tx	TDP1 cell CPT
Cc1c(C(=O)NCc2ccccc2Cl)cccc1-n1cnc2cccnc21	·	–	23.1µM	–	·	18.4µM
COCCn1c(SCC(=O)Nc2ccc3c(c2)OCCO3)nc2c(c1=O)SC(C)C2 (configuration not stated)	–	–	?	–	–	15µM
COC(=O)[C@]12CCCCC=C1N(CCC1=CCCCC1)C(=O)[C@H](CC(=O)N1CCCCC1)C2	–	·	23µM	·	–	18µM
c1ccc(-c2nc3nc4ccccc4nc3n2Cc2ccco2)cc1	–	–	22.4µM	–	–	?
COc1ccc([C@@H](NC(=O)OC(C)(C)C)C(=O)OC(C)(C)C)cc1	–	–	?	–	–	?
C/C=C/c1cccc(-c2nc(C(=O)NC3CCC3)cc3c2[C@@H](CCO)N(S(=O)C(C)(C)C)C3)c1 (some centres not stated)	–	–	?	?	–	?
CCC(Sc1nc2n[nH]c(C)c2c(=N)n1-c1ccc(C)c(Cl)c1)C(=O)N1CCOCC1 (configuration not stated)	–	–	?	–	–	?
COC(=O)[C@H](CC(C)C)N1Cc2cc(OC)cc(OC)c2-c2ccccc2S1(=O)=O	–	–	16µM	?	–	?
CC(C)N(Cc1cn[nH]c1-c1ccc(-c2ccccc2)cc1)Cc1nccn1C	15µM	–	?	?	21µM	?
CCn1c(SCC(=O)Nc2cccc(C)c2)nc2nc3c(cc2c1=O)COC(C)(C)C3	–	–	18.4µM	–	–	25.9µM
Cc1ncc([N+](=O)[O-])n1CC(=O)N/N=C/c1ccccc1F	–	–	–	–	–	–
COc1ccc(/C=N/NC(=O)c2cccnc2)cc1CN1CCCc2ccccc21	–	–	11.6µM	–	–	?
O=C(Cc1cccc(C(F)(F)F)c1)Nc1cccc(S(=O)(=O)N2CCCC2)c1	–	–	?	?	–	16.4µM
Cc1ccc(S(=O)(=O)NC(C(=O)N2CCOCCOCCOCC2)c2ccccc2)cc1 (configuration not stated)	–	–	–	–	–	–
Cc1ccccc1NC(C)C(=O)N/N=C/c1c[nH]c2ccccc12 (configuration not stated)	–	–	–	–	–	–
O=C(CSc1nc2cc3ccccc3cc2[nH]1)Nc1cccc(C(F)(F)F)c1	·	–	21µM	?	·	18µM
O=C(c1cc(COc2ccc(F)cc2Cl)on1)N1CCc2sccc2C1	–	–	–	–	–	?
CC1c2cc3c(cc2CCN1S(=O)(=O)c1ccccc1)OCCCO3 (configuration not stated)	–	–	–	–	–	?
COC(=O)c1cccc(S(=O)(=O)N2CCC(NC(=O)NC34CC5CC(CC(C5)C3)C4)CC2)c1	–	–	21µM	–	–	23µM
Cc1nn(-c2ccccc2)c(Cl)c1C(=O)NC1CCCCC1	–	–	–	–	–	–
Cc1ccc(-n2c(-c3ccccc3)c[n+]3c2CCC3)cc1	?	–	0.65µM	–	5.8µM	1µM
Cc1ccc(OCc2nnn(CC(=O)NS(=O)(=O)c3c(C)noc3C)c2-c2ccccc2)cc1	–	–	1µM	–	–	?
CCOC(=O)[C@@H]1[C@H]2COc3ccccc3[C@@H]2N2C(=O)N(c3ccc(F)cc3)C(=O)[C@@]12C	–	–	–	–	–	–
O=C(Cn1c(=O)oc2ccccc21)NCc1ccc(Cl)cc1	·	–	–	–	·	–
COc1cccc(N/C=C/C(=O)c2ccc(C)cc2)c1	–	–	–	–	–	–
SMILES	HT1080NT lethal	HepG2 tox	TDP1 cell noCPT	TGFb inhibitor	HT1080 IDH1KD tx	TDP1 cell CPT
CC(C)(C)OC(=O)C[C@H]1C/C=C\C[C@H](CC(=O)N(CCO)Cc2ccccc2)C(=O)N[C@H](C(C)(C)C)COC1=O	–	–	20.6µM	–	–	29.1µM
Cc1ccc(C)c(C(=O)Nc2nc3ccccc3[nH]2)c1	–	–	2.31µM	–	–	?
COc1cccc(-c2nc(Cc3ccc(OC)c(OC)c3)no2)c1	–	–	?	–	–	?
O=C(c1ccc(Cl)c(S(=O)(=O)N2CCCC2)c1)N1CCN(c2ccccc2)CC1	–	–	?	–	–	18µM
Cc1ccc(S(=O)(=O)c2cccc(S(=O)(=O)N3CCCC3)c2)cc1S(=O)(=O)N1CCCC1	?	–	18µM	–	–	21µM
COc1ccc(NC(=O)CSCC(=O)Nc2cc(Cl)ccc2N2CCCC2)cc1	–	–	–	–	–	–
CCOC(=O)CN1C(=O)S/C(=C/C=C/c2ccc(N(C)C)cc2)C1=O	–	–	?	–	–	–
COc1cccc(NC(=S)N(CCCN2CCCC2)Cc2cccn2Cc2ccc(Cl)cc2)c1	21µM	–	18µM	?	18µM	?
Cc1ccc(S(=O)(=O)N(CC(=O)NCCSc2ccccn2)c2ccccc2F)cc1	?	–	?	–	–	–
COc1ccc(NC(=O)CN(C)C(=O)c2cc(-c3ccc(Cl)cc3)nc3ccccc23)cc1	–	–	21µM	–	–	?
CCOc1ccc(S(=O)(=O)Nc2ccc(C(=O)NCC(C)(C)N3CCOCC3)cc2)cc1	–	–	–	–	–	?
COc1cc(OC)cc(OC(=O)c2ccc3c(=O)n4c(nc3c2)CCC4)c1	–	–	–	–	–	–
CCCSc1nc2sc3c(c2c(=O)n1Cc1ccccc1)CC(C)(CC)OC3 (configuration not stated)	·	–	12µM	–	·	18µM
CC(=O)c1ccc(OCCCC(=O)NC2CCCc3ccccc32)cc1 (configuration not stated)	–	–	?	–	–	?
COCc1c(C(=O)N2CCN(C3CCCC3)CC2)cnn1-c1ncc2c(n1)-c1ccccc1CCC2	·	·	–	·	·	–[9.04 µM]
O=C(CCCCn1c(=O)[nH]c2ccccc2c1=O)NC1CCN(Cc2ccccc2)CC1	–	–	–	?	–	–
CSc1nc(NCc2ccco2)c2ccccc2n1	–	–	?	–	?	?
Cc1cc(Br)ccc1NC(=O)CCNS(=O)(=O)c1cccc2nonc12	·	–	?	–	·	–
CCN(C(=O)CSc1nc2ccccc2n1CC(=O)NCc1ccc(OC)cc1)c1ccccc1	·	–	23µM	–	·	?
c1ccc(CC2CCN(C3=Nc4cccc5cccc3c45)CC2)cc1	?	12.6µM	9.2µM	?	20.6µM	?
